# Marburg entry: qHTS for Inhibitors of binding or entry into cells for Marburg Virus; Marburg virus pseudotype entry/binding inhibition, cell-based; Potency, µM (series often up to 49.2 µM), without a hit: at the highest dose activity change, negative = inhibition, usual class: inhibitors; AID 720532, 2013; 18,000 tested, 6.5% active
# LASV entry inh: qHTS for Inhibitors of binding or entry into cells for Lassa Virus. Lassa virus pseudotyped entry inhibition, cell-based qHTS. Potency, µM (doses to about 49.2 µM), for inactives: at the highest dose activity change, negative = inhibition, usual class: inhibitors. 18,000 tested, 4.1% active
# Starred values were filed as active, the others as inactive; ? = inconclusive; . = no result given; ! = not active in a repeat; [ ] = remark or other dose. Hits are enriched below; roughly 7.1% of the tested compounds scored in any of these assays. The call rests on the fitted dose curve; tested in HEK293 cells. On the % scale 0 is the no-effect control and ±100 the full control effect; potency means the concentration at half of the fitted maximal effect.
SMILES,Marburg entry,LASV entry inh
CC(C)OC(=O)c1cn(Cc2c(F)cccc2F)c2sc(-c3ccc(NC(=O)C(C)C)cc3)c(CN(C)Cc3ccccc3)c2c1=O,2.5µM*,16µM*
Cc1cc(C)c(N(Cc2ccccc2)S(=O)(=O)c2ccc(OCCNC(=O)c3cc4ccccc4o3)cc2)c(C(=O)NO)c1,5µM*,13µM*
CCOC(=O)C1=CC2(CC)CCCN3CCc4c(n1c1ccccc41)C32 (centres undefined),-15%,?
O=c1c(O)cc(C2Oc3cc(O)cc(O)c3CC2O)cc2c(C3Oc4cc(O)cc(O)c4CC3O)cc(O)c(O)c12 (centres undefined),13µM*,5%
COc1cc(C(=S)N2CCOCC2)cc(OC)c1OC,-3%,-9%
C=CCN1C[C@H](CO)Oc2cccc(F)c2S1(=O)=O,16%,-4%
C=CC[C@@]1(c2ccc(OC)cc2)Oc2ccccc2C2=NCCN=C21,?,15%[8.59 µM]
CC1=CC[C@@H](COc2ccccc2)O[C@@]2(C1)C(=O)N(Cc1ccc(Br)cc1)c1ccccc12,25%[8.59 µM],-25%[8.59 µM]
COc1ccc2cc1Oc1ccc(cc1)CC1c3cc(c(OC)cc3CCN1C)Oc1c(OC)c(OC)c(OC)c3c1C(C2)N(C)CC3 (centres undefined),10µM*,?
CC#CCN1C(=O)N(C)C(c2ccccc2)C(C(=O)OC)=C1C (centres undefined),-4%[8.59 µM],10%[8.59 µM]
CN(C)CCCN1c2ccccc2CCc2ccc(Cl)cc21,8.9µM*,11µM*!
COc1ccc(-c2ccc3c(NC(=O)C4CC4)n[nH]c3n2)cc1,49%,4%
O=C(OC1Cc2c(O)cc(O)cc2OC1c1cc(O)c(O)c(O)c1-c1c(C2Oc3cc(O)cc(O)c3CC2OC(=O)c2cc(O)c(O)c(O)c2)cc(O)c(O)c1O)c1cc(O)c(O)c(O)c1 (centres undefined),11µM*,-2%
CC(=O)C1=C(C)N(Cc2ccccc2)C(=O)NC1c1ccco1 (centres undefined),2%[8.59 µM],.
CCCCCCN1C[C@H](O)[C@@H](n2cc(COC(=O)c3ccccc3)nn2)C[C@H]1c1ccccc1,?,8%
COC(=O)NC(C=Cc1ccccc1)C(C(C)=O)C(=O)OC (centres undefined),?,-11%[8.59 µM]
Cc1c(C)n(CCN(C)C)c2ccc(C(=O)OCCN(C)C)cc12,4µM*,32µM*
O=S(=O)(O)c1cc(N=C=S)ccc1/C=C/c1ccc(N=C=S)cc1S(=O)(=O)O,-3%,34%
CC(C)CON=C1C[C@@H](O)[C@@H](O)[C@@H]2[C@H]3C(=O)N(C[C@@H]4CCCO4)C(=O)[C@@H]3CC[C@H]12,-10%[8.59 µM],-8%[8.59 µM]
COc1ccc2c(c1OC)C(=O)OC2C1c2cc3c(cc2CCN1C)OCO3 (centres undefined),8%,-1%
COc1cccc2c1[C@H](C=Cc1ccccc1)[C@@H]([C@H](O)COC(C)=O)OC2,16%[8.59 µM],10%[8.59 µM]
CN1CC(O)C2=CC(=O)C(=O)C=C21 (centres undefined),8.9µM*,1%
CCCCNCC(O)c1ccc(O)cc1 (centres undefined),6%,-2%
COc1cccc(O)c1O,13µM*,?
C=CCOC(=O)C1=C(C)N(CC)C(=O)NC1c1ccccc1 (centres undefined),-5%[8.59 µM],5%[8.59 µM]
SMILES,Marburg entry,LASV entry inh
COc1cc(-c2coc3cc(OC)c(OC)c(OC)c3c2=O)cc(OC)c1OC,2%,-11%
COc1ccc(/C=C/C(=O)c2cc(O)ccc2O)cc1,-20%,0.89µM*
CC(C)(C)c1ccc(C(=O)CCCN2CCC(OC(c3ccccc3)c3ccccc3)CC2)cc1,-67%,8.9µM*
CCN1C(=NCc2cccc(C(F)(F)F)c2)NC(c2cccs2)C(C(=O)OC)=C1C (centres undefined),?,-7%[8.59 µM]
CC(C)/C(O)=C1/C(=O)OC(c2ccoc2)[C@@]2(C)C(O)C(O)[C@@]34OC5(C)OC67CC(C)(C(O)[C@@]6(O)C(O)[C@@]3(O5)C12)C(CC(=O)O)[C@@]74C (some centres undefined),-3%,-3%
COC(=O)CC1=CO[C@@H](O)[C@@H]2C(CO)=CC[C@@H]12,16%[8.59 µM],-11%[8.59 µM]
C[C@H]1[C@H](O)[C@@H](N=[N+]=[N-])CCO[C@H]1c1ccccc1,-12%[8.59 µM],-6%[8.59 µM]
COC(=O)C1=C(C)N(Cc2ccccc2)C(=NCCc2ccc(O)cc2)NC1c1ccc(Br)cc1 (centres undefined),2%[8.59 µM],-24%[8.59 µM]
O=C1CCCC2=C1[C@H]1O[C@](CCCCN3C(=O)c4ccccc4C3=O)(Cc3ccccc31)O2,-2%[8.59 µM],-8%[8.59 µM]
Cc1cc(O)cc(C)c1C=Cc1cncc(C(=O)OC(C)(C)C)c1,-49%,.
COc1cc2ncn(-c3cc(OC(C)c4ccccc4Cl)c(C(N)=O)s3)c2cc1OC (centres undefined),3.5µM*,.
COc1cc2c(cc1OC)[C@@H]1O[C@](CCCCN3C(=O)c4ccccc4C3=O)(C2)OC2=C1C(=O)CC(C)(C)C2,-9%[8.59 µM],-26%[8.59 µM]
C=CCNC(=O)N1C2=NC(C(=O)OC)=C(C(=O)OC)[C@@H]3N(C)c4ccccc4[C@]23C[C@H]1CO,-31%[8.59 µM],4%[8.59 µM]
Cn1ccc2c(C=Cc3ccc(F)cc3)cc3c(c21)C1CCC3O1 (centres undefined),-20%,0%
COc1cc2ncn(-c3cc(OCc4ccccc4S(C)(=O)=O)c(C#N)s3)c2cc1OC,?,-9%
C[C@@H]1C=CCC(=O)N[C@@H](c2ccc3ccccc3c2)[C@H](C)C=CCC(=O)N[C@@H]1c1ccc2ccccc2c1,?,-2%[8.59 µM]
O=C1CSC2(CCN(CCCN3c4ccccc4Sc4ccc(Cl)cc43)CC2)N1,22µM*,?
Cc1ccc2c(-c3ccnc(Nc4cccc(C(F)(F)F)c4)n3)c(-c3ccccc3)nn2n1,4µM*,.
Oc1cc2c(cc1O)[C@H]1c3ccc(O)c(O)c3OC[C@@]1(O)C2,?,-14%
O=C(OCc1cn([C@H]2CN(CC3CCCCC3)[C@@H](c3ccc(Cl)cc3)C[C@H]2O)nn1)c1ccccc1,?,-35%
COC(=O)c1ccc(CN2C(=O)[C@@]3(CC(C)=C[C@@H](COc4ccccc4)O3)c3ccccc32)cc1,21%[8.59 µM],-15%[8.59 µM]
CCN(CC)CCNC(=O)c1cnn(-c2nccc(-c3cc4ccccc4o3)n2)c1C,13µM*,?
CC=COC(=O)N[C@@H](c1ccccc1)[C@]1(C(C)=O)CCOC1=O,7%[8.59 µM],24%[8.59 µM]
COc1ccc(-c2cc3ccccc3c(=O)o2)cc1,44%,38%
CCN(CC)CCOc1ccc2c(c1)C(=O)c1cc(OCCN(CC)CC)ccc1-2,6.3µM*,?
OC[C@H]1O[C@H](C#Cc2ccc(F)cc2F)C=C[C@H]1O,?,-16%[8.59 µM]
COC[C@@H]1N[S+](=O)([O-])c2ccc(Br)cc2O[C@@H]1c1ccccc1,-7%,-8%
C=CC[C@@H]1C=CC(ON=C(C)CCC(=O)OC[C@H]2O[C@H](C#Cc3ccccc3)C=C[C@H]2Oc2ccc(C)cc2)[C@H](CO)O1 (some centres undefined),29%[8.59 µM],-19%[8.59 µM]
COc1cccc(CO[C@H]2C=C[C@@H](c3ccccc3)O[C@H]2CN=[N+]=[N-])c1,-17%[8.59 µM],25%[8.59 µM]
O=C(NCCCN1CCCCCC1)[C@@H](c1ccccc1)C1CCCCC1,13µM*,?
